Results on 22 compounds are retold here after PubChem BioAssay (Tox21).

Assay [1] can be described thus: qHTS assay for small molecule agonists of the p53 signaling pathway (AID 651631; calls by dose curve; also: nearly all actives have a fitted effect of over 15% in size). In short, it runs like this: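 Read-out is beta-lactamase FRET fluorescence measured 2 h after substrate addition at room temperature, in HCT-116 cells with a p53 response element-driven reporter exposed to compounds for 16 h at 37 °C.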
For orientation: In qHTS, concentration-response curves come from the screen itself.

Assay [2] is described as follows: qHTS assay for small molecules that induce genotoxicity in human embryonic kidney cells expressing luciferase-tagged ATAD5 (AID 651632). Also: nearly all actives have a fitted effect of over 15% in size. In short, it runs like this:
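Genotoxicity read-out via ATAD5-luciferase: HEK293T cells, 16 hr compound incubation at 37C, Amplite detection.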

A short description of assay [3]: qHTS assay for small molecule agonists of the p53 signaling pathway - cell viability (AID 651633; calls by dose curve;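 also: p53RE-bla HCT reporter cells with a stable beta-lactamase p53 reporter; series mostly up to about 83 µM; nearly all actives have a fitted effect of over 30% in size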). The method in brief:
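p53RE-bla cells were treated with compound for 16 hours at 37 C. Cytotoxicity was then measured as CellTiter-Glo luminescence after 30 min at room temperature.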

Assay [4] in a line: qHTS assay for small molecules that induce genotoxicity in human embryonic kidney cells expressing luciferase-tagged ATAD5 - cell viability (AID 651634; calls by dose curve; also: nearly all actives have a fitted effect of over 25% in size; also: potency is read from the fitted curve at half-maximal effect). In short, it runs like this: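 Live-cell protease activity (CellTiter-Fluor, fluorescence) indicates viability. HEK293T cells with luciferase-tagged ATAD5; 15.5 hr compound treatment at 37C.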
A short description of assay [5]: qHTS assay for small molecule disruptors of the mitochondrial membrane potential - cell viability (AID 720634; calls by dose curve; also: nearly all actives have a fitted effect of over 20% in size; also: potency is read from the fitted curve at half-maximal effect). The method in brief:
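Human hepatoma HepG2 cells were treated for 1 hr with test chemicals, then given m-MPI dye and CellTiter-Glo. Cell viability reflects luminescence proportional to cellular ATP.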

The nature of assay [6]: qHTS assay for small molecule disruptors of the mitochondrial membrane potential (AID 720635). Also: potency is read from the fitted curve at half-maximal effect. In short, it runs like this: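 HepG2 cells exposed to compound 1 hr at 37C, then Mito-MPS dye 30 min. Ratio read of aggregate (540/590 nm) versus monomer (490/535 nm) fluorescence.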
Assay [7] is described as follows: qHTS assay to test for compound auto fluorescence at 590 nm (red) in HepG2 cells (AID 720674). In short, it runs like this:
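HepG2 cells, 2,000 per well in MEM with 10% FBS, attached overnight at 37 C, then got 23 nL compound or DMSO. After 1 hr at 37 C, 5% CO2, red fluorescence was read at 540/590 nm against Rose Bengal sodium as reference.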

A short description of assay [8]: qHTS assay to test for compound auto fluorescence at 535 nm (green) in HepG2 cells (AID 720675).
Assay [9] can be described thus: qHTS assay to test for compound auto fluorescence at 460 nm (blue) in HEK293 cells (AID 720678). The method in brief: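 After cell attachment (4-5 hr, 37C), compounds were pinned onto HEK293 monolayers in 10% dialyzed FBS medium. The blue channel (405/460 nm) was read following overnight culture. Equivalency was calculated against triamterene.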
Assay [10] in a line: qHTS assay to test for compound auto fluorescence at 590 nm (red) in HEK293 cells (AID 720679). The method in brief:
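Plates of HEK293 cells (10% dialyzed FBS) are treated with 23 nL compound or DMSO vehicle after a 4-5 hr attachment period, incubated overnight at 37C, and read for red fluorescence at 540/590nm.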

Values joined by “and” are separate entries in the source; they are usually repeats but may differ in a detail not shown here. Identical values can stand only once. Records with an inconclusive call do not appear. Where a structure was tested more than once in an assay, its records may differ in their call. Active and inactive are the calls of the source. Unless noted, calls follow the shape of the dose curve; as a rule, active = well fitted curve in the direction sought with a large enough effect in the repeat runs; inconclusive = weak or mixed curves; inactive = no such curve, though single readings can be large; an effect the other way counts as inactive or inconclusive.

As to `CC(C)CC(C)CC(O)CC(C)C` (stereo not drawn), the Potency result in assay [1], in [2], in [3], in [4], in assay [5] and in assay [6] was “inactive” each time. The result in assay [7], in [8], in [9] and in assay [10] was inactive.
For the compound `Cc1c(N(C)CS(=O)(=O)O)c(=O)n(-c2ccccc2)n1C`, the Potency result in [1], in [2], in assay [3], in [4], in [5] and in [6] was “inactive” throughout. The result in [7], in assay [8], in assay [9] and in assay [10] was inactive.
Consider `CO[C@H]1C=CO[C@@]2(C)Oc3c(C)c(O)c4c(O)c(c(/C=N/N5CCN(C)CC5)c(O)c4c3C2=O)NC(=O)/C(C)=C\C=C[C@H](C)[C@H](O)[C@@H](C)[C@@H](O)[C@@H](C)[C@H](OC(C)=O)[C@@H]1C`, for which the Potency entry in assay [1], in assay [2], in assay [3] and in [5] was “inactive” throughout. Besides, the Potency in [4] was 23.7 µM (active) and 48.8 µM (active) and 39 µM (active); in assay [6], 10.6 µM (active) and 24.5 µM (active) and 11 µM (active). Moreover, the compound was classed as inactive in [7], in [8], in [9] and in [10].
Turning to `CCOCCO`, the Potency entry in assay [1], in [2], in assay [3], in assay [4], in assay [5] and in assay [6] was “inactive” in each case. The compound was classed as inactive in assay [7], in assay [8], in assay [9] and in assay [10].
As for `OC[C@@H](O)[C@@H](O)[C@H](O)[C@H](O)CO`, the Potency result in assay [1], in assay [2], in assay [3], in assay [4], in assay [5] and in assay [6] was “inactive” throughout. The compound was classed as inactive in assay [7], in assay [8], in assay [9] and in assay [10].
Take `COCC(C)N` (stereo not drawn): the Potency entry in [1], in assay [2], in assay [3], in assay [4], in assay [5] and in assay [6] was “inactive” in each case. Moreover, the compound was called inactive in assay [7], in assay [8], in assay [9] and in assay [10].
For the compound `CC(C)Cc1ccc(C(C)C(=O)O)cc1` (stereo not drawn), the Potency entry in [1], in assay [2], in [3], in assay [4], in assay [5] and in [6] was “inactive” in each case. Also, the result in [7], in assay [8], in assay [9] and in [10] was inactive.
For `C=C(C)OC(C)=O`, the Potency result in assay [1], in assay [2], in [3], in [4], in assay [5] and in assay [6] was “inactive” each time. The compound was classed as inactive in assay [7], in assay [8], in [9] and in assay [10].
Turning to `CCCCCCCCOc1ccc(C(=O)c2ccccc2)c(O)c1`, the Potency entry in assay [1], in assay [2], in assay [3], in [4] and in [5] was “inactive” each time. Also, in assay [6], the Potency entry is “inactive and 61.1 µM (active)”. For the same compound, the call in [7], in [8], in [9] and in assay [10] was inactive.
On to `C/C=C/c1ccc(O)c(OC)c1`, for which the Potency entry in [1], in assay [2], in assay [3], in assay [4] and in assay [5] was “inactive” in each case. In addition, in assay [6], the Potency was 61.1 µM (active). Moreover, the outcome in assay [7], in [8], in [9] and in [10] was inactive.
With `COc1cc(C=O)ccc1O`, the Potency result in assay [1], in assay [2], in assay [3], in assay [4], in [5] and in assay [6] was “inactive” each time. In addition, the call in [7], in assay [8], in assay [9] and in [10] was inactive.
Regarding `COc1ccc(O)cc1`, the Potency result in assay [1], in assay [2], in [3], in [4], in assay [5] and in assay [6] was “inactive” in each case. Besides, the compound was called inactive in assay [7], in [8], in assay [9] and in assay [10].
With `O=C(O)CCCCC1CCSS1` (stereo not drawn), the Potency result in assay [1], in assay [2], in assay [3], in [4], in assay [5] and in assay [6] was “inactive” in each case. In addition, the compound was called inactive in assay [7], in assay [8], in assay [9] and in [10].
Consider `COC(=O)c1ccc(C=O)cc1`, for which the Potency entry in [1], in [2], in assay [3], in assay [4], in [5] and in assay [6] was “inactive” throughout. For the same compound, the result in assay [7], in [8], in assay [9] and in assay [10] was inactive.
Turning to `C#C[C@]1(O)CC[C@H]2[C@@H]3CCC4=CC(=O)CC[C@@H]4[C@H]3CC[C@@]21CC`, the Potency result in assay [1], in assay [2], in assay [3], in [4] and in assay [6] was “inactive” in each case. Moreover, the Potency result in assay [5] was “inactive and 48.6 µM (active)”. Also, the call in [7], in assay [8], in [9] and in assay [10] was inactive.
`CC(=O)CCC(C)C`: the Potency entry in assay [1], in assay [2], in [3], in assay [4], in assay [5] and in assay [6] was “inactive” each time. Besides, the compound was called inactive in [7], in assay [8], in assay [9] and in [10].
With `CC(C)=CCC/C(C)=C/CO`, the Potency entry in [1], in [2], in [3], in [4] and in assay [5] was “inactive” throughout. Besides, the compound was called inactive in assay [7], in [8], in assay [9] and in assay [10].
Regarding `C=CC(=O)NC(C)(C)CS(=O)(=O)O`, the Potency result in [1], in [2], in [3], in [4], in assay [5] and in [6] was “inactive” throughout. Besides, the outcome in assay [7], in [8], in assay [9] and in assay [10] was inactive.
With `CCCCNC(=O)NS(=O)(=O)c1ccc(N)cc1`, the Potency entry in [1], in assay [2], in assay [3], in assay [4], in assay [5] and in assay [6] was “inactive” throughout. The call in [7], in [8], in assay [9] and in assay [10] was inactive.
On to `CCN(CC)CCOC(=O)c1ccc(N)cc1`, for which the Potency entry in [1], in [2], in [3], in [4] and in [5] was “inactive” each time. Besides, the compound was called inactive in assay [7], in assay [8], in assay [9] and in assay [10].
As for `NC(=O)c1ccc([N+](=O)[O-])cc1Cl`, the Potency result in [1], in [2], in assay [3], in [4], in assay [5] and in assay [6] was “inactive” each time. The result in [7], in assay [8], in assay [9] and in assay [10] was inactive.
For `NC(=O)OCC(COC(N)=O)c1ccccc1`, the Potency entry in assay [1], in assay [2], in assay [3], in [4], in assay [5] and in assay [6] was “inactive” in each case. Besides, the call in assay [7], in [8], in assay [9] and in assay [10] was inactive.
